# According to article PMC11062922 (Nature Chemical Biology, 2023):
# Read-outs that look alike come from different tables or passages of the source.
# What was measured:
# Set-up in all cases: species or system human, MV4-11 + K-562 + COLO205 + SK-N-BE2 + OVCAR-8
# NLK = conditions: read-out: apparent Kd, n = 1
# ULK3 = conditions: read-out: apparent Kd, n = 1
# FGFR1 = conditions: read-out: apparent Kd, n = 1
# MAPKAPK2 = conditions: read-out: apparent Kd, n = 1
# ACAD11 = conditions: read-out: apparent Kd, compound concentrations: 100 nM and 1000 nM (sheet 'Samples'), n = 1
# NQO2 = conditions: read-out: apparent Kd; compound concentrations: 100 nM and 1000 nM (sheet 'Samples'), CATDS: 3.2370847772948297E-2; n = 1
# FRK = conditions: read-out: apparent Kd, n = 1
# JAK1 = conditions: read-out: apparent Kd, compound concentrations: 100 nM and 1000 nM (sheet 'Samples'), n = 1
# JAK2 = conditions: read-out: apparent Kd, compound concentrations: 100 nM and 1000 nM (sheet 'Samples'), n = 1
# FYN = conditions: read-out: apparent Kd, n = 1
# IRAK4 = conditions: read-out: apparent Kd, n = 1
# MAP4K1 = conditions: read-out: apparent Kd, n = 1
# STK26 = conditions: read-out: apparent Kd; compound concentrations:100 nM and 1000 nM (sheet 'Samples'); n = 1
# ATR = conditions: read-out: apparent Kd, n = 1
# MAP2K1 = conditions: read-out: apparent Kd; compound concentrations: 100 nM and 1000 nM (sheet 'Samples'), CATDS: 3.7479108323340499E-3; n = 1
# PIK3CA = conditions: read-out: apparent Kd; compound concentrations: 100 nM and 1000 nM (sheet 'Samples'), CATDS: 3.6748488763129201E-2; n = 1
# PRKCB = conditions: read-out: apparent Kd; compound concentrations: 100 nM and 1000 nM (sheet 'Samples'), CATDS: 3.7264433576920599E-3; n = 1
# DJA1 = tested on: T1, DJA1; conditions: read-out: apparent Kd; compound concentrations: 100 nM and 1000 nM (sheet 'Samples'), CATDS: 3.8361892236094597E-2; n = 1
# T1 construct: gene DNAJA1
# [1] = compound concentrations:100 nM and 1000 nM (sheet 'Samples')
compound,measurement,setting,value
Cc1ccc(Nc2ccnc(Nc3ccc4c(c3)CS(=O)(=O)C4)n2)cc1O.Cl [GW579362A],potency estimated from few doses,"NLK; compound concentrations: 100 nM and 1000 nM (sheet 'Samples'), CATDS: 6.6652285634060698E-2",0.208 µM
same,potency estimated from few doses,"ULK3; compound concentrations: 100 nM and 1000 nM (sheet 'Samples'), CATDS: 3.7183394564858599E-2",0.681 µM
CC(C)N1CCC(n2cnc(-c3ccc(F)cc3)c2-c2ccnc(N)n2)CC1 [SB-223132],potency estimated from few doses,FGFR1; [1],2.19 µM
same,potency estimated from few doses,MAPKAPK2; [1],0.00702 µM
same,potency estimated from few doses,NLK; [1],0.195 µM
CN(c1ccc(NC(=O)N2CCN(CCCN3CCOCC3)CC2)cc1)c1ccnc(Nc2ccc(CS(C)(=O)=O)cc2)n1.Cl [GW830899A],potency estimated from few doses,ACAD11; CATDS: 1.8100646511475499E-2,2.06 µM
same,potency estimated from few doses,NQO2,0.552 µM
same,potency estimated from few doses,"ULK3; compound concentrations: 100 nM and 1000 nM (sheet 'Samples'), CATDS: 2.3659630965279298E-2",1.01 µM
Cl.Nc1c(C(=O)c2cccc(C#CCN3CCCCC3)c2)cnn1-c1ccc(F)cc1 [RO1154461-001],potency estimated from few doses,"FGFR1; compound concentrations: 100 nM and 1000 nM (sheet 'Samples'), CATDS: 1.0359283946495801E-2",1.68 µM
same,potency estimated from few doses,"FRK; compound concentrations: 100 nM and 1000 nM (sheet 'Samples'), CATDS: 1.2851217136808301E-2",0.829 µM
same,potency estimated from few doses,JAK1; CATDS: 1.11252993768114E-2,1.29 µM
same,potency estimated from few doses,JAK2; CATDS: 2.2434778262680002E-2,0.24 µM
NCCNS(=O)(=O)c1ccc(-c2ccnc3[nH]ccc23)cc1 [GSK977617A],potency estimated from few doses,FRK; [1],0.832 µM
same,potency estimated from few doses,FYN; [1],1.01 µM
CNC(=O)c1ccccc1Nc1nc(Nc2ccc(N3CCOCC3)cc2)ncc1Cl.Cl [GSK1576028A],potency estimated from few doses,FGFR1; [1],0.844 µM
same,potency estimated from few doses,FYN; [1],0.369 µM
same,potency estimated from few doses,IRAK4; [1],0.593 µM
same,potency estimated from few doses,MAP4K1; [1],0.387 µM
same,potency estimated from few doses,STK26,1.36 µM
CCn1c(-c2nonc2N)nc2c(C#CCN)ncc(OCCCN)c21.O=C(O)C(F)(F)F [GSK561866B],potency estimated from few doses,JAK2; CATDS: 0.29802313015986498,0.0129 µM
O=C1N=C(NCCc2ccc(Cl)cc2)S/C1=C\c1ccc2ncccc2c1 [RO4498479-000],potency estimated from few doses,ACAD11; CATDS: 8.46933106207029E-3,0.852 µM
same,potency estimated from few doses,"FGFR1; compound concentrations: 100 nM and 1000 nM (sheet 'Samples'), CATDS: 8.1769993071202692E-3",0.946 µM
same,potency estimated from few doses,"FRK; compound concentrations: 100 nM and 1000 nM (sheet 'Samples'), CATDS: 1.0205973298365501E-2",0.53 µM
same,potency estimated from few doses,"FYN; compound concentrations: 100 nM and 1000 nM (sheet 'Samples'), CATDS: 1.0262385049400099E-2",0.523 µM
same,potency estimated from few doses,JAK1; CATDS: 7.5180270628035497E-3,1.24 µM
same,potency estimated from few doses,"ULK3; compound concentrations: 100 nM and 1000 nM (sheet 'Samples'), CATDS: 8.2720873677068606E-3",0.913 µM
Cc1ccc2c(-c3ccncc3)c(-c3ccc(F)cc3)nn2c1.Cl [GW461484A],potency estimated from few doses,ATR; [1],0.838 µM
same,potency estimated from few doses,FRK; [1],0.887 µM
same,potency estimated from few doses,FYN; [1],1.17 µM
same,potency estimated from few doses,MAPKAPK2; [1],0.573 µM
Cn1ncc2c(N)ncnc21 [SKF-18267],potency estimated from few doses,ACAD11; CATDS: 4.0481268472205602E-3,1.3 µM
same,potency estimated from few doses,"ATR; compound concentrations: 100 nM and 1000 nM (sheet 'Samples'), CATDS: 6.4256483449106902E-3",0.516 µM
same,potency estimated from few doses,"FGFR1; compound concentrations: 100 nM and 1000 nM (sheet 'Samples'), CATDS: 4.74692919335207E-3",0.905 µM
same,potency estimated from few doses,"FRK; compound concentrations: 100 nM and 1000 nM (sheet 'Samples'), CATDS: 7.1234836872725703E-3",0.436 µM
same,potency estimated from few doses,"FYN; compound concentrations: 100 nM and 1000 nM (sheet 'Samples'), CATDS: 7.0897882723323898E-3",0.44 µM
same,potency estimated from few doses,"IRAK4; compound concentrations: 100 nM and 1000 nM (sheet 'Samples'), CATDS: 3.8610933772381499E-3",1.46 µM
same,potency estimated from few doses,JAK1; CATDS: 4.8033962123192799E-3,0.883 µM
same,potency estimated from few doses,JAK2; CATDS: 4.4372825621257503E-3,1.05 µM
same,potency estimated from few doses,MAP2K1,1.59 µM
same,potency estimated from few doses,"MAP4K1; compound concentrations: 100 nM and 1000 nM (sheet 'Samples'), CATDS: 5.1468947283468203E-3",0.769 µM
same,potency estimated from few doses,"MAPKAPK2; compound concentrations: 100 nM and 1000 nM (sheet 'Samples'), CATDS: 4.1039976146892603E-3",1.25 µM
same,potency estimated from few doses,PIK3CA,0.0533 µM
same,potency estimated from few doses,PRKCB,1.61 µM
same,potency estimated from few doses,"ULK3; compound concentrations: 100 nM and 1000 nM (sheet 'Samples'), CATDS: 5.6428686263863704E-3",0.647 µM
COc1cccc2c(-c3ccncc3)c(-c3ccc(F)cc3)nn12 [GW468513X],potency estimated from few doses,DJA1,1.52 µM
same,potency estimated from few doses,"MAPKAPK2; compound concentrations: 100 nM and 1000 nM (sheet 'Samples'), CATDS: 0.11200666699730499",0.0806 µM
O=C1NC(=O)C(N2CCc3ccccc32)=C1c1ccccc1Cl [SB-373598],potency estimated from few doses,ATR; [1],0.605 µM
same,potency estimated from few doses,FGFR1; [1],1.25 µM
same,potency estimated from few doses,FRK; [1],0.33 µM
same,potency estimated from few doses,FYN; [1],0.25 µM
same,potency estimated from few doses,ULK3; [1],1.45 µM
